Data taken from the supplement of paper PMC10849652.
Targets with a hit are over-represented here; the source holds about 8,800 in all. About 0.5% of all pairs of compound and target were hits.

Compound: CS(=O)(=O)N1CCN(Cc2cc3nc(-c4cccc5[nH]ncc45)nc(N4CCOCC4)c3s2)CC1 [pictilisib]
Experiment: log2 fold change, soluble protein after heating vs DMSO (PISA); higher = thermal stabilisation; K562 lysate, 10 uM; active = over 0.2 and 3.5 SD of the protein, either way, in both replicates (recomputed)
Outline: (§1)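 Pellets of K562 cells were dounce-homogenised in PBS pH 7.4 with 1 mM MgCl2, and the crude extract was held at 1 mg/mL protein for a 30 min treatment with 10 μM compound. Aliquots were heated for 3 min over 48°C-58°C and pooled before NP-40 was added to 0.5% at 4°C. The supernatant from 21,000xg for 90 min was quantified by TMTpro 16plex LC-MS/MS with channel sums equalised. Values are reported from duplicates as log-two fold change in thermal stability relative to solvent controls.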

Chain of UniProt Q8NC60 (Q8NC60 whole entry, looked up): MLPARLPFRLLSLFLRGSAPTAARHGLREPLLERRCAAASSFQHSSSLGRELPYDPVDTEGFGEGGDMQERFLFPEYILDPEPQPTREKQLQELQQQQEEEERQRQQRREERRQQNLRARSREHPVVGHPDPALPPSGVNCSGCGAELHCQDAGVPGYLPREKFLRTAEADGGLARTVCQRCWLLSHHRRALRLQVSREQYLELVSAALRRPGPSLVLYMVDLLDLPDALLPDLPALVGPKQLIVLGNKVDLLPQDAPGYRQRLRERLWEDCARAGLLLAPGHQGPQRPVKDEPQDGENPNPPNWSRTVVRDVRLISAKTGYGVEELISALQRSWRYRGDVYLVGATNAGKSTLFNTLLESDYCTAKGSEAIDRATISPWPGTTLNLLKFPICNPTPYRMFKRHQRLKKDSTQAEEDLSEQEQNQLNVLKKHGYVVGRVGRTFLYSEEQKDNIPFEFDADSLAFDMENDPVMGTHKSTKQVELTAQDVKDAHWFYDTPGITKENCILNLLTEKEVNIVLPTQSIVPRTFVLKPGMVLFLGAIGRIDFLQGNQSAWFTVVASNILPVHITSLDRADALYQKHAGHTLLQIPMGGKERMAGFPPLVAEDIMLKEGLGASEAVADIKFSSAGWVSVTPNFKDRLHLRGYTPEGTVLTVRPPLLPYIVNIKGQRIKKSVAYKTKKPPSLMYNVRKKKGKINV
Chain of UniProt Q15843 (Q15843 whole entry, looked up): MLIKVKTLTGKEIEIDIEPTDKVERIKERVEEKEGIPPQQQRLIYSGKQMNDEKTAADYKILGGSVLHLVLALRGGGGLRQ
Chain of UniProt Q9BRA0 (Q9BRA0 whole entry, looked up): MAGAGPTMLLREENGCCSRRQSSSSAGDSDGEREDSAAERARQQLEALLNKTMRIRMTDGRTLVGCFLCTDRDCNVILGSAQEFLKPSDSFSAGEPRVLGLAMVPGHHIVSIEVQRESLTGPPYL
Chain of UniProt Q99417 (Q99417 whole entry, looked up): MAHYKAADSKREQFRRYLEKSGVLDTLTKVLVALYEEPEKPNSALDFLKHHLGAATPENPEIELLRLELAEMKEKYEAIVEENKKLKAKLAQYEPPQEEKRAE
Chain of UniProt Q9H3P2 (Q9H3P2 whole entry, looked up): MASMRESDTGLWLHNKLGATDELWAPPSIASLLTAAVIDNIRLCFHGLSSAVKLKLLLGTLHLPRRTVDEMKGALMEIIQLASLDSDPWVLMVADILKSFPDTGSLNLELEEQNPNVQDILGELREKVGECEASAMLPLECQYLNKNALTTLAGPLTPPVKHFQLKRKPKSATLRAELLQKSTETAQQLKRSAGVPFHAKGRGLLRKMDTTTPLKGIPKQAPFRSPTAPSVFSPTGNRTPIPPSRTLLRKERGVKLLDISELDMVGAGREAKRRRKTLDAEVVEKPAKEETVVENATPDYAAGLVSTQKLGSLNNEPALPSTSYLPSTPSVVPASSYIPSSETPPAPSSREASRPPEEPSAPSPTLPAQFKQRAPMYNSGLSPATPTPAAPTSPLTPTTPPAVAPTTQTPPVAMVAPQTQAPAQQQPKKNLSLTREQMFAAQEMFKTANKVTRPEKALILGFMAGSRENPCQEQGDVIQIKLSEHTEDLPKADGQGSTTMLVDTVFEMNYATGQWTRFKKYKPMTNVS
Chain of UniProt Q9NPF4 (Q9NPF4 whole entry, looked up): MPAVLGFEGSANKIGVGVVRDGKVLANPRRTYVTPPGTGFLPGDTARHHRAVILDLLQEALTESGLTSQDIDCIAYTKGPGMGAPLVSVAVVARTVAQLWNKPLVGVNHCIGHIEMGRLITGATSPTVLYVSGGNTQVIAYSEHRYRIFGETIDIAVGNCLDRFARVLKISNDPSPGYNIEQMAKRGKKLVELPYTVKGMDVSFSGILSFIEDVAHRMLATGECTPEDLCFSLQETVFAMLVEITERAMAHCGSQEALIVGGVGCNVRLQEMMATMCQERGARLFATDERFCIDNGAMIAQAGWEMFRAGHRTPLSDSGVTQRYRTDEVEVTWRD
Chain of UniProt O75376 (O75376 whole entry, looked up): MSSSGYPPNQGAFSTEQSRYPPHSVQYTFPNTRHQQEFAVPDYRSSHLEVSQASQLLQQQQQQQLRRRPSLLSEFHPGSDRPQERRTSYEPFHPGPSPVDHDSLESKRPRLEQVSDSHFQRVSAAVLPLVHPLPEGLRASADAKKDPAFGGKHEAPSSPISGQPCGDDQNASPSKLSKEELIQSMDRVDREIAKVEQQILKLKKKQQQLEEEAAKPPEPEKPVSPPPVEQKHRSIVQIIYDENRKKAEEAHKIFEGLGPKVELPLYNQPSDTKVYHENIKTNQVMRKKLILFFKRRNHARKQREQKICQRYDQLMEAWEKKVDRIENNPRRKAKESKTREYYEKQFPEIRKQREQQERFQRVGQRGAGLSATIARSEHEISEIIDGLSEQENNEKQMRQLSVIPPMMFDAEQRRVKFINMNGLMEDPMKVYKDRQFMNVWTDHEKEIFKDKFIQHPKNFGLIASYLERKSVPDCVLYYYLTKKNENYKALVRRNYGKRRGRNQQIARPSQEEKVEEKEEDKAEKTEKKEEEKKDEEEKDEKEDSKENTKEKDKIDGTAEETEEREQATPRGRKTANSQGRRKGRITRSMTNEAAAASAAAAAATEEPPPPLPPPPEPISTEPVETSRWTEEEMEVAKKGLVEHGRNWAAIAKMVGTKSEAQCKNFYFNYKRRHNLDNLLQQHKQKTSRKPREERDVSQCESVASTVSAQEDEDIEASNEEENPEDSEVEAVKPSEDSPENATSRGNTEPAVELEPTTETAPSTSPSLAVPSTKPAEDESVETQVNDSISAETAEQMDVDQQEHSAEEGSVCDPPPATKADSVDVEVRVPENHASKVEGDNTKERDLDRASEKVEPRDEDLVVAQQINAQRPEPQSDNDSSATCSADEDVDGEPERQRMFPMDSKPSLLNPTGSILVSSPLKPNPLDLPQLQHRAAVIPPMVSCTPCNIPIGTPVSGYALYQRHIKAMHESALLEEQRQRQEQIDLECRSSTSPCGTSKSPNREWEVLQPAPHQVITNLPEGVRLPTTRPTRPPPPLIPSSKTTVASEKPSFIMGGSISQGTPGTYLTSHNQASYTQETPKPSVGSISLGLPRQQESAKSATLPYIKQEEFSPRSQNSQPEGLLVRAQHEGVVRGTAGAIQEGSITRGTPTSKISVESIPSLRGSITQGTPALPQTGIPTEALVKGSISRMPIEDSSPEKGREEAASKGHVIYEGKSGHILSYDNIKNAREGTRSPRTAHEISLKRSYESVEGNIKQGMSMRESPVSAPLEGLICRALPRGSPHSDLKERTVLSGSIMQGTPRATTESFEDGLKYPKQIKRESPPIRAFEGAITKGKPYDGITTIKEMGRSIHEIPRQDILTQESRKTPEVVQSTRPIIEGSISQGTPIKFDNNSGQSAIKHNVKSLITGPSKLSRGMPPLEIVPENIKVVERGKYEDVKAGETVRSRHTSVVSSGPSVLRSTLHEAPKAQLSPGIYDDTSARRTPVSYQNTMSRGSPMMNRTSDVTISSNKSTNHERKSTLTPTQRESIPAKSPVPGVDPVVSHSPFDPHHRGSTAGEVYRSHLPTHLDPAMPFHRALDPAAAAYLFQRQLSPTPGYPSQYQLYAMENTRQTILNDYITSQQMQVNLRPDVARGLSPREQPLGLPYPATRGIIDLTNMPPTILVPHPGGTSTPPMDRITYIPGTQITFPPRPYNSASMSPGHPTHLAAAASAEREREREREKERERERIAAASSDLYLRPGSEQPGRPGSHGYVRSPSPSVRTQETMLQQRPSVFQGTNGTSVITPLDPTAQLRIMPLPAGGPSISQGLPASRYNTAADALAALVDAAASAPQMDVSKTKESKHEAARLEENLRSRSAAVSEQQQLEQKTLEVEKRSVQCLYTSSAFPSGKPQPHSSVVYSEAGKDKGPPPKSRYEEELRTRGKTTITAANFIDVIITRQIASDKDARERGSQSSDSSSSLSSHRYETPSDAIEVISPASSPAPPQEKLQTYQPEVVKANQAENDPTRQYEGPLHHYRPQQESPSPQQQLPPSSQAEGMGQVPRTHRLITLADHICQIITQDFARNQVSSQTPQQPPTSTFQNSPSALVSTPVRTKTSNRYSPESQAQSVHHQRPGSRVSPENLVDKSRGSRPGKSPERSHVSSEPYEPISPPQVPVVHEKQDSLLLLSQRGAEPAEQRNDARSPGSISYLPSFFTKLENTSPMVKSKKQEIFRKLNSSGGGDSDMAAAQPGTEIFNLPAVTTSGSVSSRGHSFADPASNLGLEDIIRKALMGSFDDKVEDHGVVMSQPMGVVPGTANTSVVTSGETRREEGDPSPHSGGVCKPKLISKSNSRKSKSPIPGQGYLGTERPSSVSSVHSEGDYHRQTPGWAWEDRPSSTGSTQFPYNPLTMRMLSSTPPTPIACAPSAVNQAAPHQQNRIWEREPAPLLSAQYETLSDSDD
Chain of UniProt Q9NQR4 (Q9NQR4 whole entry, looked up): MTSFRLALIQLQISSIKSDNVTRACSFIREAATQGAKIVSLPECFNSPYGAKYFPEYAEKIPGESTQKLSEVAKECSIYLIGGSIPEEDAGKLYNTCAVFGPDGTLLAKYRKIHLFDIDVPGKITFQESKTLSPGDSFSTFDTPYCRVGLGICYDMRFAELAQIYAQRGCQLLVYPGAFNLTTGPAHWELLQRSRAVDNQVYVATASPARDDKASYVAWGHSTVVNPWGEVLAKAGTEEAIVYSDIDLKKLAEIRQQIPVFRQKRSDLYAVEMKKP
Chain of UniProt Q9Y6C9 (Q9Y6C9 whole entry, looked up): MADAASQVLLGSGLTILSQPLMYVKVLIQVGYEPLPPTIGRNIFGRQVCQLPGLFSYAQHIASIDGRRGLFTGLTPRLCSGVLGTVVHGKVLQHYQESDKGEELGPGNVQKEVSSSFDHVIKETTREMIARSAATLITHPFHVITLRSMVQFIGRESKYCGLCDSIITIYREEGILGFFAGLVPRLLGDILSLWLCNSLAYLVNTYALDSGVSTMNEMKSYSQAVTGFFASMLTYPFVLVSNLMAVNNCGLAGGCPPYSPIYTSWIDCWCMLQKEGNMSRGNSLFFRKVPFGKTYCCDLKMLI
Chain of UniProt O00483 (O00483 whole entry, looked up): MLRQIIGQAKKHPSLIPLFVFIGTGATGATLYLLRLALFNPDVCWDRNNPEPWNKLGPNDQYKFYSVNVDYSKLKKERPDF

Target | log2 fold change
NTPCR (UniProt Q9BSD7) | -0.028 (inactive)
MTHFD1L (UniProt B7ZM99) | -0.036 (inactive)
NOA1 (UniProt Q8NC60) | 0.032 (inactive)
NT5DC2 isoform 2 (UniProt Q9H857) | -0.019 (inactive)
OTUD7B (UniProt Q6GQQ9) | 0.025 (inactive)
NADK2 (UniProt Q4G0N4) | -0.028 (inactive)
NTMT1 (UniProt Q9BV86) | -0.008 (inactive)
OSGEP (UniProt Q9NPF4) | -0.025 (inactive)
NDUFA4 (UniProt O00483) | 0.017 (inactive)
NUB1 (UniProt Q9Y5A7) | -0.022 (inactive)
NFATC2 (UniProt Q13469) | 0.03 (inactive)
ORC2 (UniProt Q13416) | -0.049 (inactive)
NELFCD (UniProt Q8IXH7) | -0.048 (inactive)
NMRAL1 (UniProt Q9HBL8) | 0.105 (inactive)
PAIP2 (UniProt Q9BPZ3) | -0.036 (inactive)
NCAPD2 (UniProt Q15021) | 0.001 (inactive)
NEDD8 (UniProt Q15843) | 0.028 (inactive)
NFIC (UniProt P08651) | 0.109 (inactive)

Target | log2 fold change
NELFA (UniProt Q9H3P2) | 0.021 (inactive)
NLRP2 (UniProt Q9NX02) | -0.025 (inactive)
OSBPL6 isoform 5 (UniProt Q9BZF3) | 0.008 (inactive)
MTCH2 (UniProt Q9Y6C9) | -0.018 (inactive)
NAA38 isoform 2 (UniProt Q9BRA0) | -0.018 (inactive)
NAP1L5 (UniProt Q96NT1) | 0.017 (inactive)
MT-ND1 (UniProt P03886) | -0.03 (inactive)
NFATC2IP (UniProt Q8NCF5) | -0.091 (inactive)
MYCBP (UniProt Q99417) | -0.052 (inactive)
NIT2 (UniProt Q9NQR4) | -0.048 (inactive)
NEBL (UniProt O76041) | -0.046 (inactive)
NFKBIB (UniProt Q15653) | -0.011 (inactive)
NEK7 (UniProt Q8TDX7) | -0.018 (inactive)
NCOR1 (UniProt O75376) | -0.028 (inactive)
ORC3 isoform 2 (UniProt Q9UBD5) | -0.011 (inactive)
NCK1 (UniProt P16333) | 0 (inactive)
NFATC1 (UniProt O95644) | -0.088 (inactive)

Compound: C[C@@H](Oc1cc(-c2cnn(C3CCNCC3)c2)cnc1N)c1c(Cl)ccc(F)c1Cl [crizotinib]
Experiment: as above
Outline: as §1

Target | log2 fold change
NTPCR (UniProt Q9BSD7) | -0.071 (inactive)
MTHFD1L (UniProt B7ZM99) | -0.036 (inactive)
NOA1 (UniProt Q8NC60) | -0.052 (inactive)
NT5DC2 isoform 2 (UniProt Q9H857) | 0.004 (inactive)
OTUD7B (UniProt Q6GQQ9) | -0.099 (inactive)
NADK2 (UniProt Q4G0N4) | -0.005 (inactive)
NTMT1 (UniProt Q9BV86) | -0.009 (inactive)
OSGEP (UniProt Q9NPF4) | -0.006 (inactive)
NDUFA4 (UniProt O00483) | 0.02 (inactive)
NUB1 (UniProt Q9Y5A7) | 0.012 (inactive)
NFATC2 (UniProt Q13469) | -0.021 (inactive)
ORC2 (UniProt Q13416) | -0.074 (inactive)
NELFCD (UniProt Q8IXH7) | -0.043 (inactive)
NMRAL1 (UniProt Q9HBL8) | -0.017 (inactive)
PAIP2 (UniProt Q9BPZ3) | 0.021 (inactive)
NCAPD2 (UniProt Q15021) | -0.049 (inactive)
NEDD8 (UniProt Q15843) | 0.041 (inactive)
NFIC (UniProt P08651) | 0.007 (inactive)

Target | log2 fold change
NELFA (UniProt Q9H3P2) | 0.018 (inactive)
NLRP2 (UniProt Q9NX02) | -0.029 (inactive)
OSBPL6 isoform 5 (UniProt Q9BZF3) | 0.367 (active)
MTCH2 (UniProt Q9Y6C9) | -0.059 (inactive)
NAA38 isoform 2 (UniProt Q9BRA0) | 0.001 (inactive)
NAP1L5 (UniProt Q96NT1) | 0.094 (inactive)
MT-ND1 (UniProt P03886) | -0.062 (inactive)
NFATC2IP (UniProt Q8NCF5) | 0.027 (inactive)
MYCBP (UniProt Q99417) | 0.003 (inactive)
NIT2 (UniProt Q9NQR4) | -0.026 (inactive)
NEBL (UniProt O76041) | 0.09 (inactive)
NFKBIB (UniProt Q15653) | -0.055 (inactive)
NEK7 (UniProt Q8TDX7) | -0.045 (inactive)
NCOR1 (UniProt O75376) | 0.018 (inactive)
ORC3 isoform 2 (UniProt Q9UBD5) | -0.119 (inactive)
NCK1 (UniProt P16333) | -0.024 (inactive)
NFATC1 (UniProt O95644) | -0.111 (inactive)
